RGS7-Gao = RGS7-Galphao binding modulators, primary screen, biochemical, multiplexed bead flow cytometry; Guanine nucleotide-binding protein G(o) subunit alpha (Homo sapiens), P09471; actives lie on both sides; binding response (% of control), % at 10 µM; 0.35% of 220,000 active; in the data active = binding response below about 49% or above about 150%; inconclusive = no clear call, values can overlap the other calls; inactive = in between;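 also: fluorescent Galphao held in activated GDP-AlF4 state binding bead-coupled RGS7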
Target sequence (P09471 whole entry, looked up): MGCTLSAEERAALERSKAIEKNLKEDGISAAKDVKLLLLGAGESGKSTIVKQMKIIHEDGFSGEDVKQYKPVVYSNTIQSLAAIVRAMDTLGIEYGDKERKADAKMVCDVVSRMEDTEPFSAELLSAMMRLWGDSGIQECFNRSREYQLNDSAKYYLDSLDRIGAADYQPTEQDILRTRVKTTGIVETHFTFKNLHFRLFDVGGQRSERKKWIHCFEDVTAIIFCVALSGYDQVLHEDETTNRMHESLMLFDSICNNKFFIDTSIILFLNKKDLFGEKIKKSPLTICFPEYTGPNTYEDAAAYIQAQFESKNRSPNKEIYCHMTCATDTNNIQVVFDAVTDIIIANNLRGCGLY
RGS8-Gao reg = RGS8-Galphao binding modulators, primary screen, biochemical, multiplexed bead flow cytometry | 0.34% of 220,000 active | Guanine nucleotide-binding protein G(o) subunit alpha (Homo sapiens), P09471 | actives lie on both sides | AID 1423, 2008 | response (percent of control binding), % at 10 µM; in the data active = response below about 60% or above about 140%; inactive = in between;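 also: Galphao activated as the GDP aluminium fluoride complex binding bead-coupled RGS8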
Avidin bead fluor = green autofluorescence of compounds with avidin beads – biophysical, 488/530 nm, flow cytometry, artefact control, profiling panel; compound fluorescence 488/530 nm; hits give high values; fluorescence (KMESF) at 10 µM; 0.38% of 220,000 active; AID 1775, 2009; in the data active = fluorescence above about 47
RGS16-Gao = modulators of RGS16 binding to Galphao, primary screen, biochemical, human proteins, multiplexed bead flow cytometry; 0.38% of 220,000 active; binding response (% of control), % at 10 µM; bead-based flow cytometry RGS16-Galphao binding, fluorescence; actives lie on both sides; Regulator of G-protein signaling 16 (Homo sapiens) + Guanine nucleotide-binding protein …; AID 1441, 2008; call rule not given here;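 also: Galphao activated by GDP with aluminum fluoride before binding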
RGS4-Gao reg = modulators of RGS4 binding to Galphao, primary screen, biochemical, multiplexed bead flow cytometry. Guanine nucleotide-binding protein G(o) subunit alpha (Homo sapiens), P09471. actives lie on both sides. binding response (% of control), % at 10 µM. 0.33% of 220,000 active. AID 1415, 2008; in the data active = binding response below about 49% or above about 150%; inactive = in between;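 also: fluorescent Galphao activated with aluminum fluoride binding bead-coupled RGS4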
GSH fluor = compound fluorescence on glutathione beads, profiling panel, artefact control, biophysical, 488/530 nm, flow cytometry | 0.25% of 190,000 active | GSH beads flow cytometry, compound fluorescence 488/530 nm; hits give high values | AID 1776, 2009 | fluorescence (KMESF) at 10 µM; in the data active = fluorescence above about 89;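 also: glutathione beads carrying GST-tagged Bcl family fusion proteins plus one bare bead set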
Avidin counter = disruption of biotin probe capture by avidin, counter-screen for RGS protein interaction modulators, biochemical, flow cytometry, bead-based; shares compounds with RGS16-Gao; inhibition, % at 10 µM; streptavidin beads, fluorescein-biotin binding; AID 1783, 2009; 1,700 tested, under 10 active;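 active = inhibition above 50%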;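 also: median green fluorescence of gated singlet beads compared with DMSO control wells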
RGS8-Gao single = RGS8-Galphao binding modulators, confirmation, biochemical, multiplexed bead flow cytometry, single concentration. shares compounds with RGS16-Gao. bead-based flow cytometry RGS8-Galphao binding, fluorescence; actives lie on both sides. binding response (% of control), % at 10 µM. 3% of 1,700 active. AID 1836, 2009; in the data active = binding response below about 72% or above about 130%; inactive = in between;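 also: Galphao activated as GDP AlF4 complex before binding bead RGS8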
RGS7-Gao confirm = RGS7-Galphao binding modulators, confirmation, biochemical, multiplexed bead flow cytometry, single concentration; shares compounds with RGS16-Gao; bead-based flow cytometry RGS7-Galphao binding; actives lie on both sides; response (percent of control binding), % at 10 µM; 7.8% of 1,700 active; AID 1837, 2009; in the data active = response below about 75% or above about 130%; inactive = in between;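 also: fluorescent Galphao activated with GDP and aluminum fluoride binding bead-coupled RGS7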
RGS16-Gao single = modulators of RGS16-Galphao protein binding, confirmation, biochemical, single concentration, multiplexed bead flow cytometry; AID 1838, 2009; bead-based flow cytometry; actives lie on both sides; response (% of control binding), % at 10 µM; shares compounds with RGS16-Gao; 4% of 1,700 active; in the data active = response below about 74% or above about 130%; inactive = in between;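 also: Galphao activated as the GDP aluminium fluoride complex binding bead-coupled RGS16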
RGS4-Gao confirm = modulators of RGS4-Galphao protein binding, confirmation, biochemical, single concentration, multiplexed bead flow cytometry; shares compounds with RGS16-Gao; actives lie on both sides; binding response (% of control), % at 10 µM; 4% of 1,700 active; in the data active = binding response below about 74% or above about 130%; inactive = in between
RGS19-Gao single = regulators of RGS19-Galphao binding, confirmation, biochemical, single point, multiplexed bead flow cytometry | response (percent of control binding), % at 10 µM | bead-based flow cytometry RGS19-Galphao binding; actives lie on both sides | 5% of 1,700 active | shares compounds with RGS16-Gao; in the data active = response below about 50% or above about 160%; inactive = in between
Large screens that a line does not name were inactive (follow-up assays come after a bar, where shown). Shown are actives, neighbours in structure and some others; about 1.2% of the full set was active somewhere.

O=C(O)c1nonc1-c1nonc1C(=O)O	none
CCC(=NCCOc1ccc(Cl)cc1)c1c(O)n(C)c(=O)n(C)c1=O	Avidin bead fluor 59
CC(Cc1ccccc1)[n+]1cc(/N=C(\N)[O-])on1 (centres undefined)	none
CCC(=NCCN1CCCCC1)c1c(O)n(C)c(=O)n(C)c1=O	none
CCOc1ccc(C2(C#N)CC[N+](C)(C)CC2)cc1	none
Cc1nc2ccccc2c(=O)n1-c1cccnc1	none
O=c1c2ccccc2nc(-c2ccco2)n1-c1cccnc1	GSH fluor 273
CC(Cc1ccccc1)[n+]1cc(/N=C(\[O-])Nc2ccccc2)on1 (centres undefined)	Avidin bead fluor 57
O=C(Cc1ccccc1)OCn1nnc2ccccc2c1=O	GSH fluor 126
COC(=O)CC1=C(C(=O)OC)C2(C(=O)N(C)c3ccccc32)C(C#N)=C(N)O1 (centres undefined)	none
Cc1ccc2c(c1)C(c1ccccc1)NCC(=O)N2 (centres undefined)	none
CN(C(=O)Oc1ccc(C(C)(C)C)cc1)c1ccccc1	none
O=c1[nH]c(=S)n(Cc2ccc(F)cc2)c(O)c1C=NCC1CCCO1 (centres undefined)	none
O=c1[nH]c(=S)n(Cc2ccc(F)cc2)c(O)c1/C=N/N1CCCCC1	Avidin bead fluor 487
CC(C)n1cc(C(=O)N(CC(=O)NC2CCCC2)Cc2ccccc2)cn1	Avidin bead fluor 68
COc1ccc(C=C2C(=O)N(C)C(=O)N(C)C2=O)cc1COc1ccc(NC(C)=O)cc1	RGS7-Gao inconclusive (no result: GSH fluor) | Avidin counter inactive | RGS8-Gao single inactive | RGS7-Gao confirm inactive | RGS16-Gao single inactive | RGS4-Gao confirm inactive | RGS19-Gao single inactive
O=c1c2ccccc2nc(-c2ccco2)n1-c1ccccn1	GSH fluor 261
COc1ccc(C=C2C(=O)N(C)C(=O)N(C)C2=O)cc1CSc1ccccn1	none
COP(=O)(NC(=O)C(Cl)(Cl)Cl)OC	RGS7-Gao inconclusive, Avidin bead fluor 81 (no result: GSH fluor)

Source: PubChem
